From PubChem BioAssay (Tox21)
Where “and” joins values, the source holds several entries; their conditions need not be identical. Equal values may be shown once. Records with an inconclusive call do not appear. A call without a number means that no potency is given here. More than one record can exist for a structure, and the calls need not agree. Calls of active or inactive are those of the source. Unless noted, calls come from the whole dose curve; as a rule, active = well fitted curve in the direction sought with a large enough effect in the repeat runs; inconclusive = weak or mixed curves; inactive = no such curve, though single readings can be large; an effect the other way counts as inactive or inconclusive.

Assays:
[1] = qHTS assay to identify aromatase inhibitors - cell viability counter screen (AID 743084);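 note: cells stimulated with testosterone during compound exposure; nearly all actives have a fitted effect of over 55% in size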; note: potency is the fitted concentration of half-maximal effect
[2] = target: Aryl hydrocarbon receptor (Homo sapiens) (UniProt P35869); test: qHTS assay to identify small molecule that activate the aryl hydrocarbon receptor (AhR) signaling pathway (AID 743085); note: nearly all actives have a fitted effect of over 15% in size; note: potency is the fitted concentration of half-maximal effect;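 for activation: HG2L7.5c1 human HepG2 liver cells with stably integrated DRE-driven firefly reporter; series mostly up to about 70 µM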
Method in brief: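 HepG2 cells stably carrying a 20-DRE firefly luciferase reporter (HG2L7.5c1) treated with compound for 24 hr at 37C. Luciferase read by ONE-Glo luminescence, with CellTiter-Fluor viability read first.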

[3] = qHTS assay to identify small molecule that activate the aryl hydrocarbon receptor (AhR) signaling pathway - cell viability counter screen (AID 743086);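 note: HepG2 liver cells carrying the AhR DRE luciferase reporter; series mostly up to about 70 µM; nearly all actives have a fitted effect of over 45% in size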
Method in brief: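 Cytotoxicity counter screen: CellTiter-Fluor signal (30 min, 37 C) in 4000 HepG2 cells/well carrying the DRE-luciferase reporter, following 24 h compound exposure at 37 C.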

[4] = target: Peroxisome proliferator-activated receptor gamma (Homo sapiens) (UniProt P37231); test: qHTS assay to identify small molecule agonists of the peroxisome proliferator-activated receptor gamma (PPARg) signaling pathway (AID 743094; active = well fitted activation curve with a large enough effect in the signal ratio in the repeat runs, not every such curve was filed as active; the % refers to the signal ratio; note: potency is the fitted concentration of half-maximal effect)
Method in brief: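 GeneBLAzer PPARg UAS-bla HEK293H cells were plated, rested 5 h, then exposed to compounds for 17 h at 37C. Beta-lactamase activity was read by LiveBLAzer B/G FRET substrate fluorescence after 1 h at room temperature.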

[5] = target: Peroxisome proliferator-activated receptor gamma (Homo sapiens) (UniProt P37231); test: qHTS assay to identify small molecule antagonists of the peroxisome proliferator-activated receptor gamma (PPARg) signaling pathway (AID 743191; calls by dose curve; note: nearly all actives have a fitted effect of over 30% in size; note: potency is the fitted concentration of half-maximal effect; for ratio activity, negative = inhibition: series mostly up to about 63 µM)
Method in brief: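 Beta-lactamase reporter under UAS control in HEK293H PPARg-bla cells; compound treatment 17 h at 37C. Read-out: fluorescence intensity after 1 h room-temperature incubation with LiveBLAzer B/G FRET substrate.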

[6] = qHTS assay to identify small molecule antagonists of the peroxisome proliferator-activated receptor gamma (PPARg) signaling pathway - cell viability counter screen (AID 743194); settings: Potency: co-treated with 50 nM rosiglitazone unless noted; note: nearly all actives have a fitted effect of over 55% in size; note: potency is the fitted concentration of half-maximal effect
Method in brief: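 Viability was measured as CellTiter-Glo luminescence in GeneBLAzer PPARg UAS-bla HEK293H cells. These cells had been exposed 17 h at 37 C to compounds together with rosiglitazone at 50 nM final, with the beta-lactamase readout taken in the same wells.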

[7] = qHTS assay for small molecule agonists of the antioxidant response element (ARE) signaling pathway (AID 743202; active = well fitted activation curve with a large enough effect in the signal ratio in the repeat runs, not every such curve was filed as active; the % refers to the signal ratio)
Method in brief: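 Quantitative high-throughput format in HepG2 cells bearing an integrated ARE-beta-lactamase reporter. Compound exposure lasted 16 h at 37 C, and fluorescence was read 2 h after adding LiveBLAzer B/G substrate at room temperature.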

[8] = qHTS assay for small molecule agonists of the antioxidant response element (ARE) signaling pathway - cell viability counter screen (AID 743203; calls by dose curve; note: nearly all actives have a fitted effect of over 55% in size; note: potency is the fitted concentration of half-maximal effect)
Method in brief: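 ARE-bla HepG2 cells were plated, rested 5 h at 37C/5% CO2, then exposed to compounds in DMSO for 16 h. Viability was read as CellTiter-Glo luminescence after 30 min at room temperature, in the same wells as the ARE screen.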

[9] = qHTS assay for small molecule activators of the heat shock response signaling pathway (AID 743210; active = well fitted activation curve with a large enough effect in the signal ratio in the repeat runs, with a control signal flat, not every such curve was filed as active; the % refers to the signal ratio;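 note: HeLa cells with beta-lactamase reporter driven by heat shock elements; series mostly up to about 63 µM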)
Method in brief: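 HeLa HSE-bla cells, overnight plating; cpd in DMSO 5 h, 37 C; LiveBLAzer B/G FRET substrate 2.5 h RT; fluorescence intensity read.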

[10] = qHTS assay for small molecule activators of the heat shock response signaling pathway - cell viability counter screen (AID 743209); note: nearly all actives have a fitted effect of over 50% in size
Method in brief: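 HSE-bla HeLa cells plated overnight, then exposed to Tox21 compounds (23 nL in DMSO) for 5 h at 37 C. After the bla reporter read, CellTiter-Glo was added in the same wells and luminescence read after 30 min at room temperature.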

Peroxisome proliferator-activated receptor gamma (Homo sapiens), sequence (P37231 whole entry, looked up): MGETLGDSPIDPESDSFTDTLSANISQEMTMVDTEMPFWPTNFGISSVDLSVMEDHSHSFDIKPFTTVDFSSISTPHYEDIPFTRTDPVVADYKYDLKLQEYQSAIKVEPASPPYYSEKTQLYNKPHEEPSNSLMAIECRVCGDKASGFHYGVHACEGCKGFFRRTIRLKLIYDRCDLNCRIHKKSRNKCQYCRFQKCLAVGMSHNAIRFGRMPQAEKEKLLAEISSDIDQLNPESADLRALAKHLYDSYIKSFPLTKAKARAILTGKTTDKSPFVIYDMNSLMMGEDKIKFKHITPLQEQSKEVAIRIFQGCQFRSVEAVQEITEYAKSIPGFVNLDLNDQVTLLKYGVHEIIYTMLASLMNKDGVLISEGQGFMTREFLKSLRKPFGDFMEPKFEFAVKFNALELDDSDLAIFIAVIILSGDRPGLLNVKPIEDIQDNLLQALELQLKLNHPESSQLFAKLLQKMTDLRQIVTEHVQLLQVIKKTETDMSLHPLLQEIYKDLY
Aryl hydrocarbon receptor (Homo sapiens), sequence (P35869 whole entry, looked up): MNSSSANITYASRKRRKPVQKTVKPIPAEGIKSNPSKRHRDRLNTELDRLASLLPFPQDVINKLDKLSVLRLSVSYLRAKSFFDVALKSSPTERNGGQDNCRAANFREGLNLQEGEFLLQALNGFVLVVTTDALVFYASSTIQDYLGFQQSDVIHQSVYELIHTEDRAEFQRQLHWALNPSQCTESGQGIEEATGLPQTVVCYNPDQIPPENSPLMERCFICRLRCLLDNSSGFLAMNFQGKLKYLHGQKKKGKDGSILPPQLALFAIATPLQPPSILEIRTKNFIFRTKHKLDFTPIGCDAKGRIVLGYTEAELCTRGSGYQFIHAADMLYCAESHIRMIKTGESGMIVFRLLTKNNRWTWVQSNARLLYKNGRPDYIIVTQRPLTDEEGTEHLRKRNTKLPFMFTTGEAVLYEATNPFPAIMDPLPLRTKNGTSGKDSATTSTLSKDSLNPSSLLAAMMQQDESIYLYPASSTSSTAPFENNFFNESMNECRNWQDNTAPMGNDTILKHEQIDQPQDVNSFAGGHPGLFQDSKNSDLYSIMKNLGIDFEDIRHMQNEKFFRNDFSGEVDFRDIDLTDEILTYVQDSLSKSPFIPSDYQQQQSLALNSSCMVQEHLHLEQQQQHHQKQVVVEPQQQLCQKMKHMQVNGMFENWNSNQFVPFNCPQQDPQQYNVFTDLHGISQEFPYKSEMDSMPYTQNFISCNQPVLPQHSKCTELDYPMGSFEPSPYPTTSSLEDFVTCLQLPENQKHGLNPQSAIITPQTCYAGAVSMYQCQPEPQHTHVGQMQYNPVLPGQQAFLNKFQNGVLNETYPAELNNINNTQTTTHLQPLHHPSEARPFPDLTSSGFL

Compound | Potency [1] | Potency [2] | Potency [3] | Potency [4] | Potency [5] | Potency [6] | Potency [7] | Potency [8] | Potency [9] | Potency [10] | activation [4] | ratio activity, negative = inhibition [5] | activation [7]
OC[C@H]1O[C@@H](Oc2ccc(O)cc2)[C@H](O)[C@@H](O)[C@@H]1O | inactive | inactive | inactive | inactive | inactive | inactive | inactive | inactive | inactive | – | – | – | –
CCCCCNCCCCC | inactive | inactive | inactive | inactive | inactive | inactive | inactive | inactive | inactive | inactive | – | – | –
Cc1ncc(CO)c(CO)c1O | inactive | inactive | inactive | inactive | inactive | inactive | inactive | inactive | inactive | – | – | – | –
Cc1cccc(C)c1[N+](=O)[O-] | inactive | inactive | inactive | inactive | inactive | inactive | inactive | inactive | inactive | inactive | – | – | –
CC(=O)OC/C=C(\C)CCC=C(C)C | inactive | inactive | inactive | inactive | inactive | inactive | inactive | inactive | inactive | inactive | – | – | –
CC(C)c1ccc(C(C)C)cc1 | inactive | inactive | inactive | inactive | inactive | inactive | inactive | inactive | inactive | inactive | – | – | –
CC(C=O)Cc1ccc(C(C)(C)C)cc1 (stereo not given) | inactive | inactive | inactive | inactive | inactive | inactive | inactive | inactive | inactive | inactive | – | – | –
CCCOC(=O)NCCCN(C)C | inactive | inactive | inactive | inactive | inactive | inactive | – | inactive | – | inactive | – | – | –
CCCOCC(C)O (stereo not given) | inactive | inactive | inactive | inactive | inactive | inactive | inactive | inactive | inactive | – | – | – | –
CC(=O)Nc1ccc(CC(=O)O)cc1 | inactive | inactive | inactive | inactive | inactive | inactive | inactive | inactive | inactive | inactive | – | – | –
O=c1c(O)c(-c2ccc(O)c(O)c2)oc2cc(O)cc(O)c12 | inactive | 61.2 µM (active) and 54.9 µM (active) and 61.1 µM (active) | inactive | inactive | inactive | inactive | inactive | inactive | – | – | – | – | –
O=C1OC(=O)c2c(Cl)c(Cl)c(Cl)c(Cl)c21 | inactive | inactive | inactive | inactive | inactive | inactive | inactive | inactive | inactive | inactive | – | – | –
Nc1cccc(N)n1 | inactive | 52.6 µM (active) and 61.1 µM (active) | inactive | inactive | inactive | inactive | inactive | inactive | inactive | – | – | – | –
N#CCC(=O)O | inactive | inactive | inactive | inactive | inactive | inactive | inactive | inactive | inactive | – | – | – | –
COc1ccc(N)c(OC)c1 | inactive | inactive | inactive | inactive | – | inactive | inactive | inactive | inactive | inactive | – | – | –
COCN(COC)c1nc(N(COC)COC)nc(N(COC)COC)n1 | inactive | inactive | inactive | inactive | inactive | inactive | inactive | inactive | inactive | inactive | – | – | –
CCCCC(CC)COC(=O)c1ccc(C(=O)OCC(CC)CCCC)cc1 (stereo not given) | inactive | inactive | inactive | inactive | inactive | inactive | inactive | inactive | inactive | inactive | – | – | –
COC(=O)OC | inactive | inactive | inactive | inactive | inactive | inactive | – | inactive | inactive | inactive | – | – | –
CC(O)CNCC(C)O (stereo not given) | inactive | inactive | inactive | inactive | inactive | inactive | – | inactive | inactive | inactive | – | – | –
C=C1C[C@]23C[C@@]1(O)CC[C@H]2[C@@]12C=C[C@H](O)[C@@](C)(C(=O)O1)[C@H]2[C@@H]3C(=O)O | inactive | inactive | inactive | inactive | inactive | inactive | inactive | inactive | – | – | – | – | –
C[n+]1ccn(CCO)c1 | inactive | inactive | inactive | inactive | – | inactive | inactive | inactive | – | – | – | – | –
O=[N+]([O-])c1cc(C(F)(F)F)ccc1Cl | inactive | inactive | inactive | inactive | inactive | inactive | inactive | inactive | inactive | – | – | – | –
CCCCCCCCCCCCCC(=O)O | inactive | inactive | inactive | inactive | – | inactive | inactive | inactive | – | – | – | – | –
CN1CCCC1=O | inactive | inactive | inactive | inactive | inactive | inactive | inactive | inactive | inactive | inactive | – | – | –
Cc1ccccc1C=O | inactive | inactive | inactive | inactive | inactive | inactive | inactive | inactive | inactive | – | – | – | –
CCCCCCCCCCCC(=O)N(C)CC(=O)O | inactive | inactive | inactive | 15 µM (active) | – | inactive | – | inactive | inactive | inactive | 0.467% [at 7.08 µM] (inactive) | 4.34% [at 5.95 µM] (inactive) | -3.99% [at 8.36 µM] (inactive)

Compound | Potency [1] | Potency [2] | Potency [3] | Potency [4] | Potency [5] | Potency [6] | Potency [7] | Potency [8] | Potency [9] | Potency [10] | activation [4] | ratio activity, negative = inhibition [5] | activation [7]
O=Cc1ccc(CO)o1 | inactive | inactive | inactive | inactive | inactive | inactive | inactive | inactive | inactive | inactive | – | – | –
OC1CCCCC1 | inactive | inactive | inactive | inactive | inactive | inactive | inactive | inactive | inactive | – | – | – | –
NC(N)=S | inactive | inactive | inactive | inactive | – | inactive | inactive | inactive | – | inactive | – | – | –
Cc1ccc(Cl)cc1 | inactive | inactive | inactive | inactive | inactive | inactive | inactive | inactive | inactive | – | – | – | –
COc1ccc([C@@H]2CC(=O)c3c(O)cc(O[C@@H]4O[C@H](CO[C@@H]5O[C@@H](C)[C@H](O)[C@@H](O)[C@H]5O)[C@@H](O)[C@H](O)[C@H]4O)cc3O2)cc1OC | inactive | inactive | inactive | inactive | inactive | inactive | inactive | inactive | inactive | inactive | – | – | –
OCc1ccc(Cl)cc1Cl | inactive | inactive | inactive | inactive | inactive | inactive | inactive | inactive | inactive | inactive | – | – | –
CCCCCCCCO | inactive | inactive | inactive | inactive | inactive | inactive | inactive | inactive | inactive | – | – | – | –
OCC(O)CS (stereo not given) | inactive | inactive | inactive | inactive | inactive | inactive | inactive | inactive | inactive | inactive | – | – | –
OB(O)O | inactive | inactive | inactive | inactive | inactive | – | inactive | inactive | inactive | inactive | – | – | –
CC1=CC(=O)CC(C)(C)C1 | inactive | inactive | inactive | inactive | – | inactive | inactive | inactive | – | – | – | – | –
c1cnc2c(c1)ccc1cccnc12 | 5.5 µM (active) | 55 µM (active) and 54.5 µM (active) and inactive | inactive | inactive | 1.56 µM (active) | 1.23 µM (active) | – | 5.45 µM (active) | – | – | – | – | –
O=C1O[C@H]([C@H](O)CO)C(O)=C1O | inactive | inactive | inactive | inactive | – | inactive | inactive | inactive | – | inactive | – | – | –
Cc1cc(C)cc(O)c1 | inactive | inactive | inactive | inactive | – | inactive | inactive | inactive | inactive | inactive | – | – | –
O=C(O)C1=NN(c2ccc(S(=O)(=O)O)cc2)C(=O)C1 | inactive | inactive | inactive | inactive | – | inactive | inactive | inactive | inactive | – | – | – | –
NC(=O)c1ncn([C@@H]2O[C@H](CO)[C@@H](O)[C@H]2O)n1 | inactive | inactive | inactive | inactive | – | inactive | inactive | inactive | inactive | – | – | – | –
Cc1ccc(C)c(S(=O)(=O)O)c1 | inactive | inactive | inactive | inactive | – | inactive | inactive | inactive | inactive | inactive | – | – | –
Cc1nnc(NS(=O)(=O)c2ccc(N)cc2)s1 | inactive | inactive | inactive | inactive | – | inactive | inactive | inactive | inactive | inactive | – | – | –
OCC(CO)(CO)CO | inactive | inactive | inactive | inactive | – | inactive | inactive | inactive | inactive | – | – | – | –
COC(=O)CCCCC(=O)OC | inactive | inactive | inactive | inactive | – | inactive | inactive | inactive | inactive | inactive | – | – | –
CCCCCC(C)=O | inactive | inactive | inactive | inactive | – | inactive | inactive | inactive | inactive | inactive | – | – | –
O=C1C(N(CO)C(=O)NCO)N(CO)C(=O)N1CO (stereo not given) | inactive | inactive | inactive | inactive | – | inactive | inactive | inactive | inactive | – | – | – | –
CCCCCCCC(=O)O | inactive | inactive | inactive | inactive | – | inactive | inactive | inactive | inactive | inactive | – | – | –
C1CCCNCC1 | inactive | inactive | inactive | inactive | – | inactive | inactive | inactive | inactive | – | – | – | –
COc1c(Cl)ccc(Cl)c1C(=O)O | inactive | inactive | inactive | inactive | – | inactive | inactive | inactive | inactive | inactive | – | – | –
CCCN(CCC)C(=O)SCC | inactive | inactive | inactive | inactive | – | inactive | inactive | inactive | inactive | – | – | – | –
Cc1cc(C)c(O)c(C)c1 | inactive | inactive | inactive | inactive | – | inactive | inactive | inactive | inactive | inactive | – | – | –
